According to PubChem BioAssay (NCATS):
Records with an inconclusive call do not appear. Where a call stands in place of a potency, no number is given. Activity calls are given as the source filed them. Calls come from the whole dose curve; as a rule, active = well fitted curve in the direction sought with a large enough effect; inconclusive = small, poorly fitted or top-dose-only effect, or another doubt; inactive = no such curve, though single readings can be large; an effect the other way counts as inactive or inconclusive.

Key:
[1] = qHTS of pediatric cancer cell lines to identify multiple opportunities for drug repurposing: Primary screen for BT-12 cells (AID 1347101); note: nearly all actives have a fitted effect of over 25% in size
In short: (§1)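 Cells (500-1,000/well) rested 5 h, then received compounds for 48 h; metabolically active cells were measured by CellTiter-Glo luminescence. Final concentrations spanned up to 46 µM (MIPE, 11-point) or 0.59 nM-46 µM (NPC, 8-point) in primary screens, 11-point in follow-ups.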

[2] = qHTS of pediatric cancer cell lines to identify multiple opportunities for drug repurposing: Primary screen for Rh18 cells (AID 1347102); note: nearly all actives have a fitted effect of over 65% in size
In short: as §1

[3] = qHTS of pediatric cancer cell lines to identify multiple opportunities for drug repurposing: Primary screen for OHS-50 cells (AID 1347103); note: nearly all actives have a fitted effect of over 40% in size
In short: as §1

[4] = qHTS of pediatric cancer cell lines to identify multiple opportunities for drug repurposing: Primary screen for RD cells (AID 1347104); note: nearly all actives have a fitted effect of over 55% in size
In short: (§2)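 Cells seeded at 500-1,000 cells/well in growth media, rested 5 hours at 37 degrees C, 5% CO2, then dosed; MIPE compounds at 11-point (from 0.78 nM) and NPC at 8-point (from 0.59 nM) final concentrations. Viability by CellTiter-Glo luminescence after 48 hours.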

[5] = qHTS of pediatric cancer cell lines to identify multiple opportunities for drug repurposing: Primary screen for MG 63 (6-TG R) cells (AID 1347105); note: nearly all actives have a fitted effect of over 50% in size
In short: as §2

[6] = qHTS of pediatric cancer cell lines to identify multiple opportunities for drug repurposing: Primary screen for control Hh wild type fibroblast cells (AID 1347106); note: nearly all actives have a fitted effect of over 55% in size
In short: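 Cells (500-1,000/well) in growth media were settled 5 h at 37 degrees C, then given compounds for 48 h. Viability was read as CellTiter-Glo luminescence. Primary runs used MIPE at 11 points (0.78 nM-46 µM) and NPC at 8 points (0.59 nM-46 µM); follow-ups used 11 points.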

[7] = qHTS of pediatric cancer cell lines to identify multiple opportunities for drug repurposing: Primary screen for Rh30 cells (AID 1347107); note: nearly all actives have a fitted effect of over 75% in size
In short: as §1

[8] = qHTS of pediatric cancer cell lines to identify multiple opportunities for drug repurposing: Primary screen for Rh41 cells (AID 1347108); note: nearly all actives have a fitted effect of over 70% in size
In short: as §2

[9] = qHTS of pediatric cancer cell lines to identify multiple opportunities for drug repurposing: Confirmatory screen for A673 cells (AID 1347110);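 note: cells exposed to compound for 48 h before the viability read; nearly all actives have a fitted effect of over 65% in size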
In short: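 A673 cells seeded at 500-1,000 cells/well, rested 5 h, then dosed; primary MIPE 11-point (0.78 nM to 46 µM), NPC (0.59 nM to 46 µM); confirmatory 11-point. CellTiter-Glo luminescence after 48 h.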

[10] = qHTS of pediatric cancer cell lines to identify multiple opportunities for drug repurposing: Confirmatory screen for NB1643 cells (AID 1347109); note: nearly all actives have a fitted effect of over 45% in size
In short: as §1
Potency is the fitted concentration of half-maximal effect.

Compound | Potency [1] | Potency [2] | Potency [3] | Potency [4] | Potency [5] | Potency [6] | Potency [7] | Potency [8] | Potency [9] | Potency [10]
COc1cc2nc(-c3ccc(N4CCN(C)CC4)cc3)nc(NCCN3CCOCC3)c2cc1OC | 0.153 µM (active) | 0.235 µM (active) | 0.0544 µM (active) | 0.0418 µM (active) | 1.48 µM (active) | 3.32 µM (active) | 0.0469 µM (active) | 0.296 µM (active) | 0.208 µM (active) | 
O=c1cc(-c2ccc(O)cc2)oc2cc(O)cc(O)c12 | 3.43 µM (active) | 2.35 µM (active) | 3.06 µM (active) | 2.96 µM (active) | 18.7 µM (active) | inactive |  |  |  | 
CCCNC(=O)NS(=O)(=O)c1ccc(Cl)cc1 | inactive | inactive | inactive | inactive | inactive | inactive | inactive | inactive |  | 
CCOC(=O)O[C@]1(C(=O)OCCl)CC[C@@H]2[C@H]3CCC4=CC(=O)C=C[C@]4(C)[C@@H]3[C@@H](O)C[C@@]21C | inactive | inactive | inactive | inactive | inactive |  | inactive | inactive |  | 
CC(=O)N[C@@H](CS)C(=O)O | inactive | inactive | inactive | inactive | inactive | inactive | inactive | inactive |  | 
CC=CCC=CCCC(=O)[C@H]1O[C@@H]1C(N)=O | inactive | inactive | inactive | inactive | inactive | inactive | inactive | inactive |  | 
C=C1C(=O)[C@@]23C(CC[C@@H]1[C@H]2O)[C@@]12CO[C@]3(O)[C@@H](O)[C@@H]1C(C)(C)CC[C@@H]2O (stereo partly drawn) | 3.43 µM (active) | 9.35 µM (active) | 9.68 µM (active) | 9.35 µM (active) | 4.69 µM (active) | inactive | 7.43 µM (active) | 4.69 µM (active) | 9.27 µM (active) | 4.14 µM (active)
NC(N)=Nc1nc(CSCC/C(N)=N/S(N)(=O)=O)cs1 | inactive | inactive | inactive | inactive | inactive | inactive | inactive | inactive |  | 
CCN(CC)CCOC(=O)c1ccc(N)cc1 | inactive | inactive | inactive | inactive | inactive | inactive | inactive | inactive |  | 
Nc1ncnc2c1ncn2[C@@H]1O[C@@H](CO)[C@H](O)[C@H]1O | inactive | inactive | inactive | inactive |  | inactive | inactive | inactive | inactive | 
CC(=Cc1ccccc1)C=C1SC(=S)N(CC(=O)O)C1=O | inactive | inactive | inactive | inactive | inactive | inactive | inactive | inactive |  | 
O=c1cc(N2CCOCC2)oc2c(-c3cccc4c3sc3ccccc34)cccc12 | 24.3 µM (active) | 18.7 µM (active) | 7.69 µM (active) | 13.2 µM (active) | 14.8 µM (active) | inactive |  |  |  | 
CCc1ccc(OCc2ccccc2C(=O)Nc2ccc3nc(C)cc(N)c3c2)cc1 | 9.68 µM (active) | 8.33 µM (active) | 3.43 µM (active) | 5.9 µM (active) | 7.43 µM (active) |  | 11.8 µM (active) | 9.35 µM (active) | 3.69 µM (active) | 9.27 µM (active)
O=C(Nc1c(Cl)cncc1Cl)c1ccc(OC(F)F)c(OCC2CC2)c1 | inactive | inactive | inactive | inactive | inactive | inactive | inactive | inactive |  | 
O=C(O)c1ccccc1C(=O)Nc1ccc(-c2ccccc2)cc1 | inactive | inactive | inactive | inactive | inactive |  | inactive | inactive |  | 
CN(C)Cc1cccc(N=C(c2ccccc2)c2c(O)[nH]c3cc(C(=O)N(C)C)ccc23)c1 | 6.85 µM (active) |  |  |  |  |  |  |  |  | 
CC(C)(C)C(=O)Oc1ccc2c(c1)nc(NC(=O)c1cccc([N+](=O)[O-])c1)n2CCCO | inactive | inactive | inactive | inactive | inactive | inactive | inactive | inactive |  | 
O=c1c(-c2ccc(O)cc2)coc2cc(O)ccc12 | inactive | inactive | inactive | inactive |  | inactive | inactive | inactive |  | 
O=c1ccn([C@@H]2O[C@H](CO)[C@H](O)[C@H]2O)c(=O)[nH]1 | inactive | inactive | inactive | inactive | inactive | inactive | inactive | inactive |  | 
Cc1cccc(C)c1OCC(C)N (stereo not drawn) | inactive | inactive | inactive | inactive | inactive | inactive | inactive | inactive |  | 
O=C(O)c1cc(O)c2c(c1)C(=O)c1cccc(O)c1C2=O | inactive | inactive | inactive |  |  |  |  |  |  | 
Cc1cnc(C(=O)O)c[n+]1[O-] | inactive | inactive | inactive | inactive |  | inactive | inactive |  |  | 

Compound | Potency [1] | Potency [2] | Potency [3] | Potency [4] | Potency [5] | Potency [6] | Potency [7] | Potency [8] | Potency [9] | Potency [10]
Nc1ncnc2c1ncn2[C@@H]1O[C@H](CO)C[C@@H]1O | inactive | inactive | 24.3 µM (active) | inactive |  |  |  |  |  | 
COc1ccc(-c2nc(N3CCOCC3)c3sc(CN(C)c4ncc(C(=O)NO)cn4)cc3n2)cn1 | 0.0086 µM (active) | 0.001 µM (active) | 0.0011 µM (active) | 0.0166 µM (active) | 0.0296 µM (active) | inactive | 0.209 µM (active) | 0.0296 µM (active) | 1.65 µM (active) | 0.928 µM (active)
CON=C(C(=O)N[C@@H]1C(=O)N2C(C(=O)OCOC(=O)C(C)(C)C)=C(C=Cc3scnc3C)CS[C@H]12)c1csc(N)n1 | inactive | inactive | inactive | inactive | inactive |  | inactive | inactive |  | 
O=C(O)C(O)Cc1ccc(O)c(O)c1 (stereo not drawn) | inactive | inactive | inactive | inactive | inactive | inactive | inactive | inactive |  | 
CC(C)C(C)C=CC(C)C1CCC2C3=CC=C4CC(O)CCC4(C)C3CCC21C (stereo not drawn) | inactive | inactive | inactive | inactive | inactive | inactive | inactive | inactive |  | 
CC(=O)CCCCn1c(=O)c2c(ncn2C)n(C)c1=O | inactive | inactive | inactive | inactive |  | inactive | inactive | inactive |  | 
CC(C)(C)c1ccc(C(O)CCCN2CCC(C(O)(c3ccccc3)c3ccccc3)CC2)cc1 (stereo not drawn) | inactive | inactive | inactive | inactive | inactive | inactive | inactive | inactive |  | 
O=C(O)c1cc(-c2ccccc2)nc2ccccc12 | inactive | inactive | inactive | inactive | inactive | inactive | inactive | inactive |  | 
CC(=O)c1ccc(S(=O)(=O)NC(=O)NC2CCCCC2)cc1 | inactive | inactive | inactive | inactive | inactive | inactive | inactive | inactive |  | 
CCCCC1C(=O)N(c2ccccc2)N(c2ccccc2)C1=O | inactive | inactive | inactive | inactive |  | inactive | inactive | inactive |  | 
COc1cccc(-c2cc(=O)c3ccccc3o2)c1N | inactive | inactive | inactive | 13.2 µM (active) |  |  | inactive | inactive |  | inactive
O=c1[nH]cnc2c1ncn2[C@H]1CC[C@@H](CO)O1 | inactive | inactive | inactive | inactive | inactive | inactive | inactive | inactive | inactive | inactive
O=C(OCC#CCSc1nnc(-c2cccc3ccccc23)o1)c1cc2ccccc2s1 | inactive | inactive | inactive | inactive | inactive | inactive | inactive | inactive |  | 
CC(C)(C)OC(=O)N[C@H]1CCCCCC=C[C@@H]2C[C@@]2(C(=O)NS(=O)(=O)C2CC2)NC(=O)[C@@H]2C[C@@H](OC(=O)N3Cc4cccc(F)c4C3)CN2C1=O | inactive | inactive | inactive | inactive | inactive | inactive | inactive |  |  | 
C=C1C(=O)OC(CCCCCCCC)C1C(=O)O (stereo not drawn) | inactive | inactive | inactive | inactive | inactive | inactive | inactive | inactive |  | 
CN1[C@@H]2CCC[C@@H]1CC(NC(=O)c1nn(C)c3ccccc13)C2 (stereo partly drawn) | inactive | inactive |  | inactive | inactive |  | inactive | inactive |  | 
NC1CCC(Nc2nc(Nc3ccc(C(=O)N4CCCCC4)cc3)c3ncn(-c4cccc(F)c4)c3n2)CC1 (stereo not drawn) | inactive | inactive | inactive |  | inactive | inactive | inactive | inactive |  | 
CS(=O)c1ccc(-c2nc(-c3ccc(F)cc3)c(-c3ccncc3)[nH]2)cc1 (stereo not drawn) | 44.4 µM (active) | inactive |  | 42.9 µM (active) | inactive | inactive |  |  |  | 
CNC(=O)c1ccc2cc(C3(O)CCn4cncc43)ccc2c1 (stereo not drawn) | inactive | inactive | inactive |  | inactive | inactive | inactive | inactive |  | 
CCN1CCC[C@H]1CNC(=O)c1cc(S(N)(=O)=O)ccc1OC | inactive | inactive | inactive |  | inactive | inactive | inactive | inactive |  | 
C[N+](C)(C)CC(=O)O | inactive | inactive | inactive |  | inactive | inactive | inactive | inactive |  | 
